Rows were chosen to be rich in hits. Some 10% of all compounds tested hit in one or more screens of this group.
VP16 counter – Gal4-VP16 reporter inhibition counter-screen | Drosophila S2 Gal4-VP16 UAS-luciferase, luminescence, 20 h | Potency, µM (top dose mostly 53.6 µM), actives largely listed as inhibitors | 310,000 compounds, 3.5% hits | AID 2546;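 note: Gal4-VP16 expression switched on by copper sulfate through the metallothionein promoter; nearly all actives have a fitted effect of over 50% in size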
RORgamma inh – blocks mouse ROR gamma transcriptional activity | P51450 | Drosophila S2 Gal4-RORgamma UAS-luciferase reporter, 20 h | Potency, µM (titrated, usually from 53.6 µM), hits mostly inhibitors | 310,000 compounds, 5.4% hits | AID 2551; note: nearly all actives have a fitted effect of over 60% in size
Target sequence (P51450 whole entry, looked up, the tested form may be a part): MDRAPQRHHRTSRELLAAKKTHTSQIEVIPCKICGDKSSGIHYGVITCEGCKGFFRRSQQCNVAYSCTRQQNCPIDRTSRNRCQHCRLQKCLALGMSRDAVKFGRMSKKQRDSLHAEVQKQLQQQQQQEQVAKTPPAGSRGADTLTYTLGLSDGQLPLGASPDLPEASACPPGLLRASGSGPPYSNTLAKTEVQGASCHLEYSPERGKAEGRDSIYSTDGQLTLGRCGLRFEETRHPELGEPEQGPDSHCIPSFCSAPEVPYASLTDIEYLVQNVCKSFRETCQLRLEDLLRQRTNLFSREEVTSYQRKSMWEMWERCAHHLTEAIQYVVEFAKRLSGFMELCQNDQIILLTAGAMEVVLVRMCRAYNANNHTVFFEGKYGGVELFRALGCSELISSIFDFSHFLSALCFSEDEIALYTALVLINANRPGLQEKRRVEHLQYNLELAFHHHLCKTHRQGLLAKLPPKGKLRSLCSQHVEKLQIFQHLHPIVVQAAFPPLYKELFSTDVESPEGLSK
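In this cell-based reporter format, copper sulfate (700 uM final) drives Gal4–ROR gamma fusion expression from a metallothionein promoter in Drosophila Schneider cells; compounds preincubated 1 hr, reporter read after 20 hr at ambient temperature.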
MCF10A rerep – induces DNA re-replication in MCF 10a normal breast cells. 350,000 compounds, 2.9% hits. AID 624296. Potency, µM (series often up to 46.1 µM), hits mostly activators. MCF 10A DNA re-replication, Hoechst nuclear intensity, 48 h; note: nearly all actives have a fitted effect of over 50% in size
SW480 rerep – inducers of DNA re-replication in SW480 colon cancer cells; SW480 DNA re-replication, Hoechst DNA content imaging, 48 h; Potency, µM (doses to about 46.1 µM), hits mostly activators; 340,000 compounds, 1.8% hits; AID 624297; note: nearly all actives have a fitted effect of over 55% in size
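Image-based read-out: total Hoechst fluorescence of nuclei (405 nm excitation, 500-530 nm emission), with hits raising the fraction of high-intensity nuclei. SW480 colon cells incubated 48 hr with compounds at 37 C.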
ELG1 DNA repair – inhibitors of ELG1-dependent DNA repair in HEK293T cells; HEK293T ELG1-luciferase reporter, luminescence, 16 h; DNA damage induced by 5-fluorouridine; Potency, µM (titrated, usually from 46.1 µM), actives largely listed as inhibitors; 330,000 compounds, 2.3% hits; note: nearly all actives have a fitted effect of over 55% in size
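DMSO vehicle served as the neutral condition. Each well held 2,000 cells given 5-fluorouridine plus compound; after 16 hr at 37 °C/5% CO2, ONE-Glo was added and luciferase measured 30 min later.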
Hits are given with their value; 0 = inactive; ? = inconclusive; - = no result shown; [ ] = dose if it differs, or a comment. Calls come from the whole dose curve; as a rule, active = well fitted curve in the direction sought with a large enough effect; inconclusive = small, poorly fitted or top-dose-only effect, or another doubt; inactive = no such curve, though single readings can be large; an effect the other way counts as inactive or inconclusive.

SMILES	VP16 counter	RORgamma inh	MCF10A rerep	SW480 rerep	ELG1 DNA repair
Cc1ccc(Cc2c(C)c(C#N)c3[nH]c4ccccc4n3c2=O)cc1	0	?	?	0	18µM
CCC/C=N/NC(=O)c1cc(Br)ccc1O	?	11.2µM	?	0	0
N#CC1=C(N)SC(N)=C(C#N)C1c1c(Cl)cccc1Cl	?	8.9µM	0	0	?
O=c1[nH]c(C(F)(F)F)nc2ccc3ccccc3c12	0	0	0	0	?
CCOC(=O)c1cnc(-n2nc(C)cc2C)nc1Oc1ccccc1F	?	5µM	0	0	0
O=C1CN(C(=O)c2ccccc2)C(c2ccc(F)cc2)c2cc(Br)ccc2N1 (stereo not given)	0	0	0	0	0
Cc1cccc(C(=O)OCC(=O)NCC2COc3ccccc3O2)c1 (stereo not given)	-	-	0	0	0
CCCn1c(SCC(=O)NC2CCCC2)nnc1C(C)C	0	0	0	18µM	?
C/C(=N\NC(=S)Nc1cccc(C)c1)c1cccc(N)c1	3.2µM	4.5µM	0	0	?
CSc1ccccc1NC(=S)N/N=C/c1cccn1Cc1ccc(F)cc1	?	?	?	0	?
O=c1cc(-c2ccccc2)nc2cc(-c3ccc(Br)cc3)[nH]n12	0	0	3.3µM	0	?
COc1ccc(/C=N/NC(N)=S)cc1	?	11µM	?	0	?
Cc1c(C(=O)N(CCO)Cc2ccccc2)oc2c(F)cccc12	0	0	0.73µM	0	?
C[C@@H](C(=O)OCC(=O)NCCc1ccc(S(N)(=O)=O)cc1)N1C(=O)C2CCCCC2C1=O (stereo not given in full)	0	0	0	0	0
COc1ccc(O[C@H]2C=C[C@@H](c3ccccc3)O[C@H]2COC(=O)CC/C(C)=N\OC[C@@H](O)COCc2ccco2)cc1	0[10 µM]	0[10 µM]	-	-	-
C=C1CCN(c2ccc(C(=O)NCc3ccc(OC)cc3)cc2[N+](=O)[O-])CC1	-	-	0	0	-
COc1ccccc1NC(=O)CSc1nc2ccccc2c(=O)n1CC1CCCO1 (stereo not given)	0	0	0	0	0
COCC(=O)OCC(=O)Nc1ccc(Cl)cc1[N+](=O)[O-]	?	0	0	0[1.84 µM]	?
CS(=O)(=O)c1ccc2nc(NC(=O)c3ccccc3Cl)sc2c1	0	0	0.82µM	0	0
COc1ccc2c(CC(=O)N[C@@H](Cc3ccccc3)C(=O)O)cc(=O)oc2c1	0	0	0	0	0
Cc1ccccc1NC(=S)NCc1cccs1	?	?	0	0	0
CCCCCCN1Cc2ccccc2C1	0	0	0	0	0
COc1cccc(-c2csc(NNC(=O)c3cccs3)n2)c1	10µM	2.24µM	0	0	0
COc1cc(NC(=S)Nc2ccc3c(c2)OCCO3)cc(OC)c1OC	0	0	0	0	?
CC1=CC(C)C2(COC(c3ccc[n+](C)c3)OC2)C(C)C1 (stereo not given)	0	0	?	0	6.5µM
SMILES	VP16 counter	RORgamma inh	MCF10A rerep	SW480 rerep	ELG1 DNA repair
Cc1cccc(-n2c3nc(=O)[nH]c(=O)c-3cc3cc([N+](=O)[O-])ccc32)c1	?	?	?	?	0
COc1ccc(NC(=O)c2oc3ccc(S(=O)(=O)N4CCC5(CC4)OCCO5)cc3c2C)cc1	0	0	?	0	5.8µM
CCOc1ccc(NC2=CC(=O)C(=O)c3ccccc32)cc1	-	-	?	13µM	-
COc1ccccc1C(=O)N1c2ccccc2Sc2ccccc21	0	?	23µM	?	0
CCOc1ccc(NC(=S)Nc2ccc(Br)cc2Cl)cc1	?	14µM	0	?	0
CCOc1cccc(-c2c(C(=O)N/N=C/c3ccc(C)o3)nnn2-c2nonc2N)c1	?	10µM	0	0	0
COc1ccc(C2=NOC(C(=O)NCc3ccccn3)C2)cc1 (stereo not given)	0	0	0	0	0
COCCCNC(=S)Nc1ccc(OC(F)F)cc1C	0	11µM	0	0	0
COc1ccc2ccccc2c1CN1CCN(C(=O)c2ccccc2)CC1	0	0	0	0	18.4µM
COc1cccc(CNC(=O)CCCc2nnc3n(C)c(=O)c4sccc4n23)c1	0	0	0	0	0
COc1cc(C(=O)Nc2nc(OC)c(-c3ccccc3)c(OC)n2)cc(OC)c1OC	0	0	0	0	9.2µM

Compound activity: PubChem BioAssay, National Center for Advancing Translational Sciences (NCATS)
